# From PubChem BioAssay (EPA / NIEHS)
# Records with an inconclusive call do not appear. Active and inactive are the calls of the source. The calls were made as follows, unless noted: active = hit-call score of the fitted dose curve at least 0.9, where 1 is the maximum; inactive = score below 0.9.
# Assays:
# DIO1 (gene 1733) = experiment: CCTE_GLTED_hDIO1: CCTE's human Deiodinase 1 (DIO1) Inhibition Assay, Great Lakes Toxicology and Ecology Division (GLTED) Lab (AID 2283987; active = hit-call score of the fitted dose curve at least 0.9, where 1 is the maximum;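 also: isolated human DIO1 enzyme in a cell-free setup rather than cells; enzyme activity read as free iodide liberated from substrate via Sandell-Kolthoff colorimetry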)
# Method in brief: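 Steps: human DIO1 enzyme plus test chemical, 3 h incubation; free iodide then quantified in a second Sandell-Kolthoff step by absorbance. DMSO served as negative control and baseline.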
# [1] = molecular target: Nucleoli Translocation, AR (gene 367) (UniProt P10275); experiment: UPITT_HCI_U2OS_AR_TIF2_Nucleoli_Antagonist: University of Pittsburgh U2OS Androgen Receptor-Transcriptional Intermediary Factor 2 (AR-TIF2) Antagonism High Content Imaging Assay for Nucleoli Translocation (AID 2283997; active = hit-call score of the fitted dose curve at least 0.9, where 1 is the maximum)
# Chain of Nucleoli Translocation, AR (gene 367) (P10275 whole entry, looked up, the tested form may be a part): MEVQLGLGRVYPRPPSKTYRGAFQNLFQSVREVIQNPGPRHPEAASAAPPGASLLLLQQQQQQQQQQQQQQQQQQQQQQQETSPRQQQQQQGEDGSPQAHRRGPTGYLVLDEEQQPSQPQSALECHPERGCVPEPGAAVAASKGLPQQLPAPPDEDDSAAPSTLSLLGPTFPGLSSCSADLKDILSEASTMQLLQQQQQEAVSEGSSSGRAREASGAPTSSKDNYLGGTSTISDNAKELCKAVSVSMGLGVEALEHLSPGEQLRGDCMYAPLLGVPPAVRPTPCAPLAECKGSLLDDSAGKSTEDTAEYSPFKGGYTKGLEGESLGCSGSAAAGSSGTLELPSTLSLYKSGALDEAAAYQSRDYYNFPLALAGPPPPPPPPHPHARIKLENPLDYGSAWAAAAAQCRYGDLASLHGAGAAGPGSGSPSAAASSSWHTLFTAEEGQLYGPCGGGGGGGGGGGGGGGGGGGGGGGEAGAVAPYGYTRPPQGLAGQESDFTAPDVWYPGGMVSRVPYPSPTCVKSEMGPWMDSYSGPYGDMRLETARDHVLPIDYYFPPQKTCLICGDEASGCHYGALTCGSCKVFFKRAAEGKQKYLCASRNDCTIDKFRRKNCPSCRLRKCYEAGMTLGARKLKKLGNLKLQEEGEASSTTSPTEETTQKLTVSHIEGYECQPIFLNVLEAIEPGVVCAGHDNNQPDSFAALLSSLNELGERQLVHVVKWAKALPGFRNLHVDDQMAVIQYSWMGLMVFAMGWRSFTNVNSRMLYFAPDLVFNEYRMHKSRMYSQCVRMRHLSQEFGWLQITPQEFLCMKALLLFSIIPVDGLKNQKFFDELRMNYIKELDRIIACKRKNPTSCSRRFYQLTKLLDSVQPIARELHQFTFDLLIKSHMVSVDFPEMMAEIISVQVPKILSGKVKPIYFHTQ
# Method in brief: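 Compounds are added at 20 uM final concentration in 0.2% DMSO to U2OS cells carrying AR-RFP and TIF2-GFP fusions. Nucleolar AR-RFP fluorescence is then quantified by automated imaging. Antagonism is fitted positively against DHT baseline.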
# [2] = molecular target: Nucleoli Translocation, AR (gene 367) (UniProt P10275); experiment: UPITT_HCI_U2OS_AR_TIF2_Nucleoli_Agonist: University of Pittsburgh U2OS Androgen Receptor-Transcriptional Intermediary Factor 2 (AR-TIF2) Agonism High Content Imaging Assay for Nucleoli Translocation (AID 2283998; active = hit-call score of the fitted dose curve at least 0.9, where 1 is the maximum)
# Method in brief: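 RFP-AR / GFP-TIF2 cells; cpds diluted in serum-free medium; single-point screen 20 uM final (0.2% DMSO), actives confirmed in triplicate; conc-response 0.195–50 uM final (0.5% DMSO). Readout: nucleolar red fluorescence, positive direction vs DMSO.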
# [3] = molecular target: Ratio of Nucleoli Translocation and Cytoplasm, AR (gene 367) (UniProt P10275); experiment: UPITT_HCI_U2OS_AR_TIF2_Nucleoli_Cytoplasm_Ratio_Antagonist: University of Pittsburgh U2OS Androgen Receptor-Transcriptional Intermediary Factor 2 (AR-TIF2) Antagonism High Content Imaging Assay for Ratio of Nucleoli Translocation and Cytoplasm (AID 2283999; active = hit-call score of the fitted dose curve at least 0.9, where 1 is the maximum;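 also: antagonists lower the DHT-driven ratio of nucleolar to cytoplasmic red signal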)
# Chain of Ratio of Nucleoli Translocation and Cytoplasm, AR (gene 367) (P10275 whole entry, looked up): as the sequence (P10275 whole entry, looked up, the tested form may be a part) above
# Method in brief: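 This antagonist-mode endpoint tracks AR-RFP localisation, the nucleolus-to-cytoplasm intensity ratio, in TIF2-GFP-coexpressing U2OS cells. DMSO stays at or below 0.5%; testing spans 20 uM single-dose and 0.195–50 uM series, with DHT setting the activity baseline.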
# [4] = molecular target: Ratio of Nucleoli Translocation and Cytoplasm, AR (gene 367) (UniProt P10275); experiment: UPITT_HCI_U2OS_AR_TIF2_Nucleoli_Cytoplasm_Ratio_Agonist: University of Pittsburgh U2OS Androgen Receptor-Transcriptional Intermediary Factor 2 (AR-TIF2) Agonism High Content Imaging Assay for Ratio of Nucleoli Translocation and Cytoplasm (AID 2284000; active = hit-call score of the fitted dose curve at least 0.9, where 1 is the maximum;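 also: hits raise the red nucleolar to cytoplasm ratio above vehicle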)
# Method in brief: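 Human osteosarcoma U2OS line, AR-RFP plus TIF2-GFP; compounds 0.195–50 uM final, 0.5% DMSO. Readout: nucleolar/cytoplasmic RFP ratio by HCI, positive direction vs DMSO baseline.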
# [5] = CCTE_Simmons_MITO_basal_resp_rate: CCTE's HepG2 Seahorse XF Respirometric Screening Assay at Basal Respiratory State, Simmons Lab (AID 2284001); conditions: actives raise or lower the signal
# Method in brief: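 Basal-phase OCR of HepG2 cells on a Seahorse XF96, analysed by bidirectional fit relative to DMSO vehicle; chemicals at 7 concentrations, 125 nM–100 uM final; three biological replicates; fenpyroximate and 2,4-dinitrophenol positive controls.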
# [6] = CCTE_Simmons_MITO_max_resp_rate: CCTE's HepG2 Seahorse XF Respirometric Screening Assay at Maximal Respiratory State [uncoupled], Simmons Lab (AID 2284002); conditions: actives raise or lower the signal
# Method in brief: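 HepG2, Seahorse XF96, maximal OCR post-FCCP. Cpd 125 nM–100 uM final (7 conc), n=3 biological. Kinetic reads every 6 min (3 min mix/3 min measure) over 72 min; fit bidirectional vs DMSO.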
# [7] = CCTE_Simmons_MITO_inhib_resp_rate: CCTE's HepG2 Seahorse XF Respirometric Screening Assay at Inhibited Respiratory State [full ETC block], Simmons Lab (AID 2284006); conditions: actives raise or lower the signal
# Method in brief: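 Test chemicals at seven final concentrations (125 nM–100 uM) in three biological replicates, with DMSO as vehicle. HepG2 oxygen consumption was then tracked on a Seahorse XF96 for 72 min through FCCP and rotenone/antimycin A phases, with the inhibited-phase rate as the endpoint.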
# [8] = CCTE_Simmons_MITO_viability: CellTiter-Glo Viability Assessment for CCTE's HepG2 Seahorse XF Respirometric Screening Assay [post-hoc], Simmons Lab (AID 2284007; active = hit-call score of the fitted dose curve at least 0.9, where 1 is the maximum;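 as to AC50: cells exposed to chemical for 90 min before the ATP read; actives lower ATP signal relative to DMSO baseline meaning reduced viability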)
# Method in brief: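 Post-hoc viability check on the HepG2 respirometry plates: luciferase-based ATP signal measured once, after 90 min compound exposure spanning 125 nM–100 uM final. Activity was referenced to DMSO as baseline.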
structure (smiles),measurement,setting,value
CCCCOCN(C(=O)CCl)c1c(CC)cccc1CC,AC50,DIO1 (gene 1733),37.9 µM (active)
same,AC50,[1],19 µM (active)
same,outcome,[2],inactive
same,AC50,[3],11 µM (active)
same,outcome,[4],inactive
COCC(=O)N(c1c(C)cccc1C)C(C)C(=O)OC (stereo unspecified),AC50,[5],36.2 µM (active)
same,outcome,[6],inactive
same,outcome,[7],inactive
Cc1cnc(C2=NC(C)(C(C)C)C(=O)N2)c(C(=O)O)c1 (stereo unspecified),outcome,[1],inactive
same,outcome,[2],inactive
same,outcome,[4],inactive
CCNP(=S)(OC)O/C(C)=C/C(=O)OC(C)C (stereo unspecified),AC50,[5],37.9 µM (active)
same,AC50,[6],18.1 µM (active)
same,outcome,[7],inactive
same,outcome,[8],inactive
COCC(C)N(C(=O)CCl)c1c(C)csc1C (stereo unspecified),AC50,[5],55.3 µM (active)
same,outcome,[6],inactive
same,outcome,[7],inactive
same,outcome,[8],inactive
CCOc1nc(F)cc2nc(S(=O)(=O)Nc3c(Cl)cccc3Cl)nn12,AC50,DIO1 (gene 1733),38.8 µM (active)
N#Cc1c[nH]cc1-c1cccc2c1OC(F)(F)O2,AC50,[5],77.1 µM (active)
same,outcome,[7],inactive
same,outcome,[8],inactive
CCN(CC)C(=O)C(C)Oc1cccc2ccccc12 (stereo unspecified),outcome,[5],inactive
same,AC50,[6],32.7 µM (active)
same,AC50,[8],50 µM (active)
